Experimental data taken from PubChem BioAssay (Tox21).
“And” between values parts separate entries of the source, which are not always exact repeats. Identical values can stand only once. Results filed as inconclusive are left out. The source made the active and inactive calls. Unless noted, calls come from the whole dose curve; as a rule, active = well fitted curve in the direction sought with a large enough effect in the repeat runs; inconclusive = weak or mixed curves; inactive = no such curve, though single readings can be large; an effect the other way counts as inactive or inconclusive.

Experiments:
[1] = biological target: Thyrotropin-releasing hormone receptor (Homo sapiens) (UniProt P34981); experiment: qHTS assay to identify small molecule agonists of the thyrotropin-releasing hormone receptor (TRHR) signaling pathway (AID 1346891; calls by dose curve;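 note: HEK293 cells expressing TRHR with calcium dye readout; series mostly up to about 58 µM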)
Summary of the method: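 Agonist-mode calcium mobilisation screen: TRHR-transfected HEK293 cells cultured overnight (18 h), dye-loaded for 2 h at 37 °C, exposed to compounds, and monitored by fluorescence for 3 min.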

[2] = Caspase-3/7 induction in HepG2 cells by small molecules, qHTS assay (AID 1346978); note: nearly all actives have a fitted effect of over 15% in size
Summary of the method: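 Caspase-3/7 induction was measured by Caspase-Glo 3/7 luminescence (30 min, room temperature) after a 17 hr compound exposure of wild-type HepG2 cells seeded at 2,000 per well and pre-incubated 5 hr.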

[3] = Caspase-3/7 induction in CHO-K1 cells by small molecules, qHTS cell viability counter screen (AID 1346979); note: nearly all actives have a fitted effect of over 35% in size; note: potency is the fitted concentration of half-maximal effect
Summary of the method: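 In the same wells as the caspase read, viability of compound-treated wild-type CHO-K1 cells was assessed using CellTiter-Fluor, added after 16hr at 37C and measured by fluorescence following 1hr further incubation.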

[4] = Caspase-3/7 induction in CHO-K1 cells by small molecules, qHTS assay (AID 1346980); note: nearly all actives have a fitted effect of over 15% in size
Summary of the method: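 Luminescent Caspase-Glo 3/7 read (30min, room temperature) quantified apoptosis induction. Cells were wild-type CHO-K1, treated with compound for 17hr at 37 C and 5% CO2.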

[5] = Caspase-3/7 induction in HepG2 cells by small molecules, qHTS cell viability counter screen (AID 1346981); note: nearly all actives have a fitted effect of over 30% in size; note: potency is the fitted concentration of half-maximal effect
Summary of the method: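 Viability determined by CellTiter-Fluor fluorescence in HepG2 wells also used for the luminescent Caspase-Glo 3/7 read. Compounds were present for 16 hr at 37 C, 5% CO2 before reagent addition.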

[6] = biological target: Nuclear receptor subfamily 1 group I member 2 (Homo sapiens) (UniProt O75469); experiment: Human pregnane X receptor (PXR) small molecule agonists, qHTS assay (AID 1346982); note: nearly all actives have a fitted effect of over 35% in size; note: potency is the fitted concentration of half-maximal effect
Summary of the method: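 Compound-induced hPXR transactivation of a CYP3A4 luciferase reporter was scored in HepG2 PXR-Luc cells over 24 hr at 37 C, 5% CO2, by luminescence.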

[7] = biological target: Nuclear receptor subfamily 1 group I member 2 (Rattus norvegicus) (UniProt Q9R1A7); experiment: Rat pregnane X receptor (rPXR) activation by small molecules, qHTS assay (AID 1346983); conditions: rPXR luciferase reporter cells, One-Glo luminescence, 24 h; max activation: stronger effect = higher value; note: nearly all actives have a fitted effect of over 20% in size; note: potency is the fitted concentration of half-maximal effect
Summary of the method: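 Luminescent readout (One-Glo luciferase, 30 min room temperature) followed 24 hr compound treatment at 37 C of rPXR cells plated 2,000 per well and preincubated 5hr; qHTS format with compounds delivered in DMSO.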

[8] = biological target: Nuclear receptor subfamily 1 group I member 2 (Homo sapiens) (UniProt O75469); experiment: CYP3A4 induction through human pregnane X receptor (PXR) by small molecules, qHTS assay (AID 1346984); note: nearly all actives have a fitted effect of over 40% in size; note: potency is the fitted concentration of half-maximal effect
Summary of the method: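 Readings come from a luciferase reporter: DPX-2 cells, which are HepG2 cotransfected with PXR and a CYP3A4-promoter construct, were exposed to test compounds for 24 h at 37C before One-Glo detection.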

[9] = biological target: Nuclear receptor subfamily 1 group I member 2 (Homo sapiens) (UniProt O75469); experiment: Human pregnane X receptor (PXR) activation by small molecules, qHTS assay (AID 1346985); note: nearly all actives have a fitted effect of over 40% in size; note: potency is the fitted concentration of half-maximal effect
Summary of the method: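 DPX-2 cells (HepG2 co-transfected with a PXR response element and a CYP3A4-promoter luciferase construct) were seeded at 2,000 per well, rested 5 hr at 37C, then exposed to DMSO-dissolved compounds for 24 hr. Activation was read as luciferase luminescence.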

[10] = Human pregnane X receptor (PXR) small molecule agonists, qHTS cell viability counter screen (AID 1346977); note: nearly all actives have a fitted effect of over 50% in size; note: potency is the fitted concentration of half-maximal effect
Summary of the method: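 Measures live-cell protease fluorescence (CellTiter-Fluor) in PXR-Luc HepG2 cells treated 24hr with compounds at 37C. Cells had 5hr to attach before pin transfer of DMSO solutions.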
% is set by controls: 0 for no effect and ±100 for the full control effect.

Chain of Nuclear receptor subfamily 1 group I member 2 (Homo sapiens) (O75469 whole entry, looked up): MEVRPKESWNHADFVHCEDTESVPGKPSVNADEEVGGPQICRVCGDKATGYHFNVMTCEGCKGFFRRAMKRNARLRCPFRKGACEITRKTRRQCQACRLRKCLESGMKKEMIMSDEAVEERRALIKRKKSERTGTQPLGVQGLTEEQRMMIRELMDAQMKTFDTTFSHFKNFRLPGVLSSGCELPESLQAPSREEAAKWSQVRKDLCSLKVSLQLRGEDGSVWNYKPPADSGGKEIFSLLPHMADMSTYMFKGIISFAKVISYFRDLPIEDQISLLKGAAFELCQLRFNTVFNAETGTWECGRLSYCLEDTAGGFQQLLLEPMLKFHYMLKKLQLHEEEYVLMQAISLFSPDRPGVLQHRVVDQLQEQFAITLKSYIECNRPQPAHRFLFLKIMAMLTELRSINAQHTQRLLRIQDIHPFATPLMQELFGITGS
Chain of Thyrotropin-releasing hormone receptor (Homo sapiens) (P34981 whole entry, looked up): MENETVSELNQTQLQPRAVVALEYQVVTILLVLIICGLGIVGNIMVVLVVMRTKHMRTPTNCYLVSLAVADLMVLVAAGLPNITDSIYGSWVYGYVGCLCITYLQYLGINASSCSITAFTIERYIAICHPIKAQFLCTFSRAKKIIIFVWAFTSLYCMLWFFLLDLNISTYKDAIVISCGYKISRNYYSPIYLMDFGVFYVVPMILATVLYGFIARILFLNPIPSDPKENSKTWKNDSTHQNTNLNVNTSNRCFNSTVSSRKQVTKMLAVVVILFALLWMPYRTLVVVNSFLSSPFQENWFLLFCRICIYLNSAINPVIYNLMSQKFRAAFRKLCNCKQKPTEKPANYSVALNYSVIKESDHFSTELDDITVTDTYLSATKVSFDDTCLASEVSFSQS
Chain of Nuclear receptor subfamily 1 group I member 2 (Rattus norvegicus) (Q9R1A7 whole entry, looked up): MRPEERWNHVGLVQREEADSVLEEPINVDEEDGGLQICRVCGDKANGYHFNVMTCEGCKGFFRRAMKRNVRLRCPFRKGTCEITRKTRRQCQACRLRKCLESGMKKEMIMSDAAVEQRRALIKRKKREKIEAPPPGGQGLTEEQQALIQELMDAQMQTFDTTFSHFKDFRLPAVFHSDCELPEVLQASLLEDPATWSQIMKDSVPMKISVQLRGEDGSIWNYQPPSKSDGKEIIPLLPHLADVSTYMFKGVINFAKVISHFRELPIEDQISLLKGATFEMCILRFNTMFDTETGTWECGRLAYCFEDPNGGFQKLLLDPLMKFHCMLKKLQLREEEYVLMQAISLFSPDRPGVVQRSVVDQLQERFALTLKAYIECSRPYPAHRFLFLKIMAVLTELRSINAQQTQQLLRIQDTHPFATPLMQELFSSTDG

CC(=O)[C@H]1CC[C@H]2[C@@H]3CC[C@H]4C[C@](C)(O)CC[C@]4(C)[C@H]3CC[C@]12C
inactive: Potency [1] | Potency [2] | Potency [3] | Potency [4] | Potency [5] | Potency [6] | Potency [8] | Potency [9]
active: Potency [7] 3.98 µM

CCCCN=C=O
inactive: Potency [1] | Potency [2] | Potency [3] | Potency [5]

CCOP(=O)(OCC)O/C(=C/Cl)c1ccc(Cl)cc1Cl
inactive: Potency [1] | Potency [2] | Potency [4] | Potency [8]
active: Potency [7] 14.1 µM | Potency [9] 3.98 µM

CN1[C@@H]2CC[C@H]1CC(OC(=O)c1cc(Cl)cc(Cl)c1)C2 (some centres not stated)
inactive: Potency [1] | Potency [2] | Potency [3] | Potency [5]

O=C(OC1CCCCC1)c1ccccc1C(=O)OC1CCCCC1
inactive: Potency [1] | Potency [2] | Potency [4]

CC[C@H]1C[C@H]2[C@@H]3CCC4=CC(=O)CC[C@@H]4[C@H]3CC[C@]2(C)[C@H]1O
inactive: Potency [10] | Potency [2] | Potency [3] | Potency [4] | Potency [5]

COC(=O)c1cncn1C(C)c1ccccc1 (configuration not stated)
inactive: Potency [10] | Potency [2] | Potency [3] | Potency [4] | Potency [5] | Potency [6]

COc1ccc(-c2ccccc2)cc1NNC(=O)OC(C)C
active: Potency [6] 71.5 µM
inactive: Potency [1] | Potency [2] | Potency [4]

CO/N=C(/C(=O)OC)c1ccccc1COc1ccccc1C
active: Potency [3] 2.73 µM | Potency [6] 8.63 µM
inactive: Potency [1] | Potency [2] | Potency [4]

CCOP(=O)(OCC)Oc1ccc([N+](=O)[O-])cc1
inactive: Potency [10] | Potency [2] | Potency [3] | Potency [4] | Potency [5]

II
active: Potency [3] 54.5 µM
inactive: Potency [10] | Potency [2] | Potency [4] | Potency [5] | Potency [6]

C[C@]12CC[C@H]3[C@@H](CCC4=CC(=O)CC[C@@H]43)[C@@H]1CC[C@@H]2OC(=O)CCC1CCCCC1
inactive: Potency [1] | Potency [2] | Potency [3] | Potency [5] | Potency [6]

CCOP(=S)(OCC)SCn1nnc2ccccc2c1=O
inactive: Potency [1] | Potency [2] | Potency [4]
active: Potency [3] 68.6 µM | Potency [6] 6.86 µM

CCC(Br)(CC)C(=O)NC(N)=O
inactive: Potency [1] | Potency [2] | Potency [3] | Potency [5] | Potency [6]

CCCC(Cn1cncn1)c1ccc(Cl)cc1Cl (configuration not stated)
inactive: Potency [1] | Potency [2] | Potency [4]
active: Potency [6] 24.3 µM

C(=NC1CCCCC1)=NC1CCCCC1
active: Potency [3] 13.8 µM | Potency [6] 61.5 µM and 54.5 µM
inactive: Potency [1] | Potency [2] | Potency [4]

Nc1ccc(N=Nc2ccc(-c3ccc(N=Nc4c(S(=O)(=O)O)cc5cc(S(=O)(=O)O)c(N=Nc6ccccc6)c(O)c5c4N)cc3)cc2)c(N)c1
inactive: Potency [2] | Potency [4]
active: Potency [10] 17.6 µM | Potency [3] 17.6 µM | Potency [5] 19.7 µM

Clc1ccc(C(OCCN2CCCCC2)c2ccccc2)cc1 (configuration not stated)
active: Potency [8] 12.6 µM
inactive: Potency [1] | Potency [2] | Potency [3] | Potency [4] | Potency [5] | Potency [6] | max activation [7] -3.11% | Potency [9]

Oc1ccc(Cl)c(Cl)c1Cl
active: Potency [6] 63.4 µM
inactive: Potency [1] | Potency [4]

N#Cc1cc(I)c(O)c(I)c1
active: Potency [3] 68.6 µM | Potency [6] 54.5 µM
inactive: Potency [1] | Potency [2]

CCCCN(N=O)C(=N)N[N+](=O)[O-]
active: Potency [3] 62.4 µM
inactive: Potency [1] | Potency [2] | Potency [4] | Potency [6]

C=CC(=O)NCNC(=O)C=C
inactive: Potency [1] | Potency [2] | Potency [4] | Potency [5]
active: Potency [6] 30.6 µM

CNP(=O)(OC)Oc1ccc(C(C)(C)C)cc1Cl (configuration not stated)
active: Potency [6] 17.2 µM
inactive: Potency [1] | Potency [2] | Potency [4] | Potency [5]
